# Assay results reported in the supplement of paper PMC6658780.
# Where a name gives a salt, the structure may show the parent alone. ± gives the standard deviation of the averaged measurements.
# Test system: Klebsiella pneumoniae KPC-119
# Assay: percent growth inhibition of drug + antibiotic vs DMSO control; higher = more growth inhibition
# Conditions: antibiotic (0.125x MIC): colistin; 20 µM
row,Structure (SMILES),percent growth inhibition
1,O=c1[nH]c(=O)n([C@H]2C[C@H](O)[C@@H](CO)O2)cc1F [Floxuridine],98.9 ± 1.5%
2,CC(C)NC[C@H](O)COc1ccc(CC(N)=O)cc1 [(S)-(-)-Atenolol],-1.42 ± 6%
3,CN(C)c1ccc(O)c2c1C[C@H]1C[C@H]3[C@H](N(C)C)C(O)=C(C(N)=O)C(=O)[C@@]3(O)C(O)=C1C2=O [Minocycline hydrochloride],97.8 ± 1.9%
4,CC[C@H]1OC(=O)[C@H](C)[C@@H](O[C@H]2C[C@@](C)(OC)[C@@H](O)[C@H](C)O2)[C@H](C)[C@@H](O[C@@H]2O[C@H](C)C[C@H](N(C)C)[C@H]2O)[C@](C)(O)C[C@@H](C)CN(C)[C@H](C)[C@@H](O)[C@]1(C)O [Azithromycin],98.78 ± 0.7%
5,O=C1OCCN1/N=C/c1ccc([N+](=O)[O-])o1 [Furazolidone],99.62 ± 0.88%
6,CN(C)CCOC(c1ccc(Cl)cc1)c1ccccn1 (stereo unspecified) [Carbinoxamine maleate salt],-10.7 ± 4.1%
7,CO[C@H]1/C=C/O[C@@]2(C)Oc3c(C)c(O)c4c(O)c(c(/C=N/N5CCN(C6CCCC6)CC5)c(O)c4c3C2=O)NC(=O)/C(C)=C\C=C\[C@H](C)[C@H](O)[C@@H](C)[C@@H](O)[C@@H](C)[C@H](OC(C)=O)[C@@H]1C [Rifapentine],93.01 ± 0.93%
8,OCCOCCN1CCN(C2=Nc3ccccc3Sc3ccccc32)CC1 [Quetiapine hemifumarate],-8.06 ± 1.8%
9,CC[C@H]1OC(=O)[C@H](C)[C@@H](O[C@H]2C[C@@](C)(OC)[C@@H](O)[C@H](C)O2)[C@H](C)[C@@H](O[C@@H]2O[C@H](C)C[C@H](N(C)C)[C@H]2O)[C@](C)(OC)C[C@@H](C)C(=O)[C@H](C)[C@@H](O)[C@]1(C)O [Clarithromycin],3.22 ± 2.8%
10,CC(=O)OC[C@H]1O[C@@H]([S-])[C@H](OC(C)=O)[C@@H](OC(C)=O)[C@@H]1OC(C)=O.CCP(CC)CC.[Au+] [Auranofin],96.14 ± 0.42%
11,CO[C@H]1/C=C/O[C@@]2(C)Oc3c(C)c(O)c4c(c3C2=O)C2=NC3(CCN(CC(C)C)CC3)NC2=C(NC(=O)/C(C)=C\C=C\[C@H](C)[C@H](O)[C@@H](C)[C@@H](O)[C@@H](C)[C@H](OC(C)=O)[C@@H]1C)C4=O [Rifabutin],98.1 ± 2.2%
